# Results published in PMC11006913.
# Where a chain is given by its changes, count along the chain named.
# Columns and labels:
# Test in all cases: PBM; 200 nM protein, PBS
# Settings in all cases: dsDNA, one strand shown
# CRX [1] = target: CRX (Homo sapiens, UniProt O43186 26-111)
# HOXB9 [2] = target: HOXB9 (Homo sapiens, UniProt P17482 171-250, T197M)
# HOXC9 [3] = target: HOXC9 (Homo sapiens, UniProt P31274 178-260, K195R)
# HOXA7 [4] = target: HOXA7 (Homo sapiens, UniProt P31268 116-202)
# HOXC10 [5] = target: HOXC10 (Homo sapiens, UniProt Q9NYD6 254-340)
# HOXB9 [6] = target: HOXB9 (Homo sapiens, UniProt P17482 171-250)
# CRX [7] = target: CRX (Homo sapiens, UniProt O43186 26-111, E42D)
# HOXC9 [8] = target: HOXC9 (Homo sapiens, UniProt P31274 178-260)
# HOXD13 [9] = target: HOXD13 (Homo sapiens, UniProt P35453 263-343, T313R)
# HOXC9 [10] = target: HOXC9 (Homo sapiens, UniProt P31274 178-260, R193K)
# HOXD13 [11] = target: HOXD13 (Homo sapiens, UniProt P35453 263-343)
# HOXC10 [12] = target: HOXC10 (Homo sapiens, UniProt Q9NYD6 254-340, K271E)
# HOXD13 [13] = target: HOXD13 (Homo sapiens, UniProt P35453 263-343, T313A)
# HOXB9 [14] = target: HOXB9 (Homo sapiens, UniProt P17482 171-250, R186Q)
# HOXC9 [15] = target: HOXC9 (Homo sapiens, UniProt P31274 178-260, R222W)
# HOXA7 [16] = target: HOXA7 (Homo sapiens, UniProt P31268 116-202, W177C)
# CRX [17] = target: CRX (Homo sapiens, UniProt O43186 26-111, R41L)
# SIX6 [18] = target: T1, SIX6 (Homo sapiens, UniProt O95475 114-200, L167I)
# T1 sequence: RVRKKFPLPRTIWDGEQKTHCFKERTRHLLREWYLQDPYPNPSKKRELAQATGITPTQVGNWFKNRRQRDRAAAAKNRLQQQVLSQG
# SIX6 [19] = target: T2, SIX6 (Homo sapiens, UniProt O95475 114-200, L143V)
# T2 sequence: T1 sequence with L30V, I54L
# SIX6 [20] = target: T3, SIX6 (Homo sapiens, UniProt O95475 114-200, H141N)
# T3 sequence: T1 sequence with H28N, I54L
# SIX6 [21] = target: T4, SIX6 (Homo sapiens, UniProt O95475 114-200, T165P)
# T4 sequence: T1 sequence with T52P, I54L
# SIX6 [22] = target: T5, SIX6 (Homo sapiens, UniProt O95475 114-200, L167M)
# T5 sequence: T1 sequence with I54M
# SIX6 [23] = target: T6, SIX6 (Homo sapiens, UniProt O95475 114-200, L143M)
# T6 sequence: T1 sequence with L30M, I54L
# SIX6 [24] = target: T7, SIX6 (Homo sapiens, UniProt O95475 114-200, T165G)
# T7 sequence: T1 sequence with T52G, I54L
# SIX6 [25] = target: T8, SIX6 (Homo sapiens, UniProt O95475 114-200, T139Q)
# T8 sequence: T1 sequence with T26Q, I54L
# SIX6 [26] = target: T9, SIX6 (Homo sapiens, UniProt O95475 114-200, T165A)
# T9 sequence: T1 sequence with T52A, I54L
# SIX6 [27] = target: T10, SIX6 (Homo sapiens, UniProt O95475 114-200, L167V)
# T10 sequence: T1 sequence with I54V
# SIX6 [28] = target: T11, SIX6 (Homo sapiens, UniProt O95475 114-200)
# T11 sequence: T1 sequence with I54L
# SIX6 [29] = target: T12, SIX6 (Homo sapiens, UniProt O95475 114-200, T165I)
# T12 sequence: T1 sequence with T52I, I54L
# ALX4 [30] = target: ALX4 (Homo sapiens, UniProt Q9H161 200-286)
# SIX6 [31] = target: T13, SIX6 (Homo sapiens, UniProt O95475 114-200, L143I)
# T13 sequence: T1 sequence with L30I, I54L
# ALX4 [32] = target: ALX4 (Homo sapiens, UniProt Q9H161 200-286, Q225E)
# HOXA2 [33] = target: HOXA2 (Homo sapiens, UniProt O43364 129-215, R185T)
# HOXA2 [34] = target: HOXA2 (Homo sapiens, UniProt O43364 129-215, R185K)
# HOXA2 [35] = target: HOXA2 (Homo sapiens, UniProt O43364 129-215, Y150S)
# HOXA2 [36] = target: HOXA2 (Homo sapiens, UniProt O43364 129-215)
# Chain of HOXA2 (Homo sapiens, UniProt O43364 129-215) (O43364 129-215): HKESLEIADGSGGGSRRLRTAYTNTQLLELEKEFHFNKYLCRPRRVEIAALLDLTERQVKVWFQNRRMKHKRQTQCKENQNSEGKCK
# Chain of CRX (Homo sapiens, UniProt O43186 26-111) (O43186 26-111): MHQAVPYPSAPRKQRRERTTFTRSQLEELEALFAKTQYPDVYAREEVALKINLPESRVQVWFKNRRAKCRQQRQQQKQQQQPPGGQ
# Chain of CRX (Homo sapiens, UniProt O43186 26-111, E42D) (O43186 26-111 E42D): as the sequence (O43186 26-111) above, with E17D counted along it
# Chain of CRX (Homo sapiens, UniProt O43186 26-111, R41L) (O43186 26-111 R41L): as the sequence (O43186 26-111) above, with R16L counted along it
# Chain of HOXC9 (Homo sapiens, UniProt P31274 178-260, R222W) (P31274 178-260 R222W): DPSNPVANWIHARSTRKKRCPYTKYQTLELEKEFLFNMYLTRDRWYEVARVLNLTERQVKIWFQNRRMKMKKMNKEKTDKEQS
# Chain of HOXB9 (Homo sapiens, UniProt P17482 171-250) (P17482 171-250): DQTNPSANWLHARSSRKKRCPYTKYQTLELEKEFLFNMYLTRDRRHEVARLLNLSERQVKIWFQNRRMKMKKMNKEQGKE
# Chain of HOXB9 (Homo sapiens, UniProt P17482 171-250, R186Q) (P17482 171-250 R186Q): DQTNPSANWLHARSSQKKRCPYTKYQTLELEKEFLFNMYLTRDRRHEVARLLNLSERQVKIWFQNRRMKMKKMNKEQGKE
# Chain of HOXC9 (Homo sapiens, UniProt P31274 178-260) (P31274 178-260): as the sequence (P31274 178-260 R222W) above, with W45R counted along it
# Chain of HOXC9 (Homo sapiens, UniProt P31274 178-260, K195R) (P31274 178-260 K195R): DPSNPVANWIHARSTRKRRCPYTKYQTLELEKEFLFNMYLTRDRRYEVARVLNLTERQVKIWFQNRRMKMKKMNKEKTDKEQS
# Chain of HOXC9 (Homo sapiens, UniProt P31274 178-260, R193K) (P31274 178-260 R193K): as the sequence (P31274 178-260 R222W) above, with R16K, W45R counted along it
# Chain of HOXB9 (Homo sapiens, UniProt P17482 171-250, T197M) (P17482 171-250 T197M): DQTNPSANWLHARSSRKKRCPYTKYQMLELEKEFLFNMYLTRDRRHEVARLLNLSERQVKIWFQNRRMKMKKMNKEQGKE
# Chain of HOXA7 (Homo sapiens, UniProt P31268 116-202, W177C) (P31268 116-202 W177C): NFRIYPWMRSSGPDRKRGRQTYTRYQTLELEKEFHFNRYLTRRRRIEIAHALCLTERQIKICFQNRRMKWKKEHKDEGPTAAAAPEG
# Chain of HOXC10 (Homo sapiens, UniProt Q9NYD6 254-340, K271E) (Q9NYD6 254-340 K271E): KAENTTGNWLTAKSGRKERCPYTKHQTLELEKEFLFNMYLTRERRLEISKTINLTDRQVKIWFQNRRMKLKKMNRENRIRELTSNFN
# Chain of HOXD13 (Homo sapiens, UniProt P35453 263-343, T313R) (P35453 263-343 T313R): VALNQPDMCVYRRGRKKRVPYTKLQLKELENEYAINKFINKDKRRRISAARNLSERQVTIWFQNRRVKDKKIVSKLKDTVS
# Chain of HOXA2 (Homo sapiens, UniProt O43364 129-215, R185T) (O43364 129-215 R185T): as the sequence (O43364 129-215) above, with R57T counted along it
# Chain of HOXD13 (Homo sapiens, UniProt P35453 263-343, T313A) (P35453 263-343 T313A): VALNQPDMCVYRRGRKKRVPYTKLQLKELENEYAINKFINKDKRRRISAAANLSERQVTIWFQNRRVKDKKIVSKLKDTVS
# Chain of HOXA2 (Homo sapiens, UniProt O43364 129-215, R185K) (O43364 129-215 R185K): as the sequence (O43364 129-215) above, with R57K counted along it
# Chain of HOXA2 (Homo sapiens, UniProt O43364 129-215, Y150S) (O43364 129-215 Y150S): as the sequence (O43364 129-215) above, with Y22S counted along it
# Chain of ALX4 (Homo sapiens, UniProt Q9H161 200-286, Q225E) (Q9H161 200-286 Q225E): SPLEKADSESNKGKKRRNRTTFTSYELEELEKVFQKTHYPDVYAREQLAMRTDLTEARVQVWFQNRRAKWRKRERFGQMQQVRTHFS
# Chain of HOXD13 (Homo sapiens, UniProt P35453 263-343) (P35453 263-343): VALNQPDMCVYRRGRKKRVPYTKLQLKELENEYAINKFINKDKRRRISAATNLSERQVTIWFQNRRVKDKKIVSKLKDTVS
# Chain of ALX4 (Homo sapiens, UniProt Q9H161 200-286) (Q9H161 200-286): as the sequence (Q9H161 200-286 Q225E) above, with E26Q counted along it
# Chain of HOXC10 (Homo sapiens, UniProt Q9NYD6 254-340) (Q9NYD6 254-340): as the sequence (Q9NYD6 254-340 K271E) above, with E18K counted along it
# Chain of HOXA7 (Homo sapiens, UniProt P31268 116-202) (P31268 116-202): as the sequence (P31268 116-202 W177C) above, with C62W counted along it
sequence,measurement,setting,value
ATTTATGG,binding signal,CRX [1],"10.2 upbm affinity estimate (log intensity, higher = more binding, comparable within an allelic series)"
same,binding signal,HOXB9 [2],"9.79 upbm affinity estimate (log intensity, higher = more binding, comparable within an allelic series)"
same,binding signal,HOXC9 [3],"12.7 upbm affinity estimate (log intensity, higher = more binding, comparable within an allelic series)"
same,binding signal,HOXA7 [4],"10.6 upbm affinity estimate (log intensity, higher = more binding, comparable within an allelic series)"
same,binding signal,HOXC10 [5],"12.5 upbm affinity estimate (log intensity, higher = more binding, comparable within an allelic series)"
same,binding signal,HOXB9 [6],"12.1 upbm affinity estimate (log intensity, higher = more binding, comparable within an allelic series)"
same,binding signal,CRX [7],"9.96 upbm affinity estimate (log intensity, higher = more binding, comparable within an allelic series)"
same,binding signal,HOXC9 [8],"12.9 upbm affinity estimate (log intensity, higher = more binding, comparable within an allelic series)"
same,binding signal,HOXD13 [9],"10.8 upbm affinity estimate (log intensity, higher = more binding, comparable within an allelic series)"
same,binding signal,HOXC9 [10],"12.8 upbm affinity estimate (log intensity, higher = more binding, comparable within an allelic series)"
same,binding signal,HOXD13 [11],"12.1 upbm affinity estimate (log intensity, higher = more binding, comparable within an allelic series)"
same,binding signal,HOXC10 [12],"11.7 upbm affinity estimate (log intensity, higher = more binding, comparable within an allelic series)"
same,binding signal,HOXD13 [13],"11.8 upbm affinity estimate (log intensity, higher = more binding, comparable within an allelic series)"
same,binding signal,HOXB9 [14],"11.8 upbm affinity estimate (log intensity, higher = more binding, comparable within an allelic series)"
same,binding signal,HOXC9 [15],"11.2 upbm affinity estimate (log intensity, higher = more binding, comparable within an allelic series)"
same,binding signal,HOXA7 [16],"8.83 upbm affinity estimate (log intensity, higher = more binding, comparable within an allelic series)"
same,binding signal,CRX [17],"9.82 upbm affinity estimate (log intensity, higher = more binding, comparable within an allelic series)"
ACCAGCCC,binding signal,CRX [1],"8.23 upbm affinity estimate (log intensity, higher = more binding, comparable within an allelic series)"
same,binding signal,HOXC9 [3],"9.73 upbm affinity estimate (log intensity, higher = more binding, comparable within an allelic series)"
same,binding signal,CRX [7],"8.32 upbm affinity estimate (log intensity, higher = more binding, comparable within an allelic series)"
same,binding signal,HOXC9 [8],"9.8 upbm affinity estimate (log intensity, higher = more binding, comparable within an allelic series)"
same,binding signal,HOXC9 [10],"9.71 upbm affinity estimate (log intensity, higher = more binding, comparable within an allelic series)"
same,binding signal,HOXC9 [15],"9.62 upbm affinity estimate (log intensity, higher = more binding, comparable within an allelic series)"
same,binding signal,CRX [17],"8.17 upbm affinity estimate (log intensity, higher = more binding, comparable within an allelic series)"
AGACTATC,binding signal,CRX [1],"9.61 upbm affinity estimate (log intensity, higher = more binding, comparable within an allelic series)"
same,binding signal,SIX6 [18],"10.2 upbm affinity estimate (log intensity, higher = more binding, comparable within an allelic series)"
same,binding signal,SIX6 [19],"9.83 upbm affinity estimate (log intensity, higher = more binding, comparable within an allelic series)"
same,binding signal,SIX6 [20],"10.2 upbm affinity estimate (log intensity, higher = more binding, comparable within an allelic series)"
same,binding signal,SIX6 [21],"9.59 upbm affinity estimate (log intensity, higher = more binding, comparable within an allelic series)"
same,binding signal,SIX6 [22],"9.99 upbm affinity estimate (log intensity, higher = more binding, comparable within an allelic series)"
same,binding signal,SIX6 [23],"10.2 upbm affinity estimate (log intensity, higher = more binding, comparable within an allelic series)"
same,binding signal,SIX6 [24],"10.2 upbm affinity estimate (log intensity, higher = more binding, comparable within an allelic series)"
same,binding signal,SIX6 [25],"10.4 upbm affinity estimate (log intensity, higher = more binding, comparable within an allelic series)"
same,binding signal,CRX [7],"9.51 upbm affinity estimate (log intensity, higher = more binding, comparable within an allelic series)"
same,binding signal,SIX6 [26],"10.1 upbm affinity estimate (log intensity, higher = more binding, comparable within an allelic series)"
same,binding signal,SIX6 [27],"10 upbm affinity estimate (log intensity, higher = more binding, comparable within an allelic series)"
same,binding signal,SIX6 [28],"10.2 upbm affinity estimate (log intensity, higher = more binding, comparable within an allelic series)"
same,binding signal,SIX6 [29],"10.1 upbm affinity estimate (log intensity, higher = more binding, comparable within an allelic series)"
same,binding signal,CRX [17],"9.45 upbm affinity estimate (log intensity, higher = more binding, comparable within an allelic series)"
GGGGCCCC,binding signal,CRX [1],"8.9 upbm affinity estimate (log intensity, higher = more binding, comparable within an allelic series)"
same,binding signal,HOXB9 [2],"8.67 upbm affinity estimate (log intensity, higher = more binding, comparable within an allelic series)"
same,binding signal,SIX6 [18],"9.09 upbm affinity estimate (log intensity, higher = more binding, comparable within an allelic series)"
same,binding signal,SIX6 [19],"8.85 upbm affinity estimate (log intensity, higher = more binding, comparable within an allelic series)"
same,binding signal,ALX4 [30],"8.29 upbm affinity estimate (log intensity, higher = more binding, comparable within an allelic series)"
same,binding signal,SIX6 [20],"9 upbm affinity estimate (log intensity, higher = more binding, comparable within an allelic series)"
same,binding signal,SIX6 [21],"8.87 upbm affinity estimate (log intensity, higher = more binding, comparable within an allelic series)"
same,binding signal,SIX6 [22],"8.88 upbm affinity estimate (log intensity, higher = more binding, comparable within an allelic series)"
same,binding signal,SIX6 [23],"8.91 upbm affinity estimate (log intensity, higher = more binding, comparable within an allelic series)"
same,binding signal,SIX6 [31],"8.93 upbm affinity estimate (log intensity, higher = more binding, comparable within an allelic series)"
same,binding signal,ALX4 [32],"8.44 upbm affinity estimate (log intensity, higher = more binding, comparable within an allelic series)"
same,binding signal,SIX6 [24],"8.95 upbm affinity estimate (log intensity, higher = more binding, comparable within an allelic series)"
same,binding signal,HOXA2 [33],"7.49 upbm affinity estimate (log intensity, higher = more binding, comparable within an allelic series)"
same,binding signal,HOXB9 [6],"8.5 upbm affinity estimate (log intensity, higher = more binding, comparable within an allelic series)"
same,binding signal,SIX6 [25],"9.06 upbm affinity estimate (log intensity, higher = more binding, comparable within an allelic series)"
same,binding signal,CRX [7],"8.69 upbm affinity estimate (log intensity, higher = more binding, comparable within an allelic series)"
same,binding signal,SIX6 [26],"9.03 upbm affinity estimate (log intensity, higher = more binding, comparable within an allelic series)"
same,binding signal,HOXA2 [34],"10.2 upbm affinity estimate (log intensity, higher = more binding, comparable within an allelic series)"
same,binding signal,SIX6 [27],"8.99 upbm affinity estimate (log intensity, higher = more binding, comparable within an allelic series)"
same,binding signal,SIX6 [28],"8.93 upbm affinity estimate (log intensity, higher = more binding, comparable within an allelic series)"
same,binding signal,SIX6 [29],"8.97 upbm affinity estimate (log intensity, higher = more binding, comparable within an allelic series)"
same,binding signal,HOXB9 [14],"8.63 upbm affinity estimate (log intensity, higher = more binding, comparable within an allelic series)"
same,binding signal,HOXA2 [35],"10.5 upbm affinity estimate (log intensity, higher = more binding, comparable within an allelic series)"
same,binding signal,CRX [17],"8.38 upbm affinity estimate (log intensity, higher = more binding, comparable within an allelic series)"
same,binding signal,HOXA2 [36],"7.38 upbm affinity estimate (log intensity, higher = more binding, comparable within an allelic series)"
